In assay [1] the test system is Human papillomavirus type 1a protein E7 (residues 44-93). Nature of the assay: small molecules binding HPV E7 44-93 – biochemical, small-molecule microarray, residues 44-93, 635 nm fluorescence, primary screen (AID 1108).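 Also: E7 fragment applied at 1 µg/mL in TBST for 1 h at 4 C; score combines spot fluorescence with its signal to noise ratio.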 The following applies: fluorescence 635 nm, higher = more signal.
The nature of assay [2]: hepatitis C replication reporter changes, two-sided – Huh7 cells, luciferase reporter, HCV replication inhibitor project, primary screen (AID 1109).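 Also: huh7 hepatoma cells harbouring a luciferase neomycin HCV replicon reporter; luciferase luminescence as measure of HCV replicon replication; test concentration not given here.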 The following applies: Huh7 HCV replicon luciferase reporter, 48 h; higher = more signal. On the technique in general: In a reporter assay the amount or activity of a reporter protein is the signal.
For assay [3], the target named is Left-right determination factor 2 (Homo sapiens) (UniProt O00292). Kind of assay: small molecules binding LEFTY2 protein – biochemical, small-molecule microarray, 635 nm fluorescence scan, primary screen (AID 1110). As to conditions: higher = more signal.
The target of assay [4] is Calmodulin-1 (Homo sapiens) (UniProt P0DP23). Kind of assay: small molecules binding calmodulin-1 with EGTA – biochemical, small-molecule microarray, Cy5-labelled CALM1, profiling panel (AID 1111).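 Also: labelled calmodulin applied in Tris saline Tween buffer holding calcium plus EGTA and DTT.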 The following applies: Cy5-CALM1 binding fluorescence, higher = more signal.
The target is the same in assay [5]. Nature of the assay: small molecules binding Ca-loaded calmodulin-1 – biochemical, small-molecule microarray, Cy5-labelled CALM1, plus calcium, artefact control for SMM control-protein annotation, profiling panel (AID 1112).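 Also: score merges spot fluorescence with signal to noise from triplicate slides.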 As to conditions: Cy5-CALM1 binding fluorescence, higher = more signal.
The nature of assay [6]: probe aWnt5a binding to arrayed compounds – biochemical, biotinylated probe, 635/667 nm fluorescence, primary screen (AID 1113).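 Also: score merges 667 nm fluorescence intensity with signal-to-noise per printed feature.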 The following applies: small-molecule microarray, higher = more signal.
Assay [7] can be described thus: probe aShh binding to arrayed compounds – biochemical, biotinylated probe, 635/667 nm fluorescence, primary screen (AID 1114).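 Also: probe is biotin-labelled aShh protein from a stem cell growth factor screen; measures binding of labelled protein to compounds printed on the slide; score merges feature fluorescence at 667 nm with signal-to-noise.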 The following applies: small-molecule microarray, higher = more signal.
Assay [8] in a line: probe aNog binding to arrayed compounds – biochemical, biotinylated probe, 635/667 nm fluorescence, primary screen (AID 1115).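 Also: probe is biotinylated aNog protein used at 0.15 µg/mL for 1 h at 4 C; z-score combines 667 nm fluorescence of each spot with its signal to noise.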 As to conditions: small-molecule microarray, higher = more signal.
Assay [9] deals with Torsin-1A-interacting protein 1 (Homo sapiens) (UniProt Q5JTV8). Kind of assay: compound microarray binding of lysate hLAP1 – cell lysate, small-molecule microarray, COS7 lysate, 635/667 nm fluorescence, primary screen (AID 1116). The following applies: 635 nm fluorescence, higher = more signal.
Assay [10] has as its target Alpha-bungarotoxin (Bungarus multicinctus) (UniProt P60615). Kind of assay: compounds binding labelled alpha-BTX control protein – biochemical, small-molecule microarray, Alexa647 label, 635/667 nm fluorescence, artefact control for SMM control protein annotation, profiling panel (AID 1117). The following applies: alpha-BTX-A647 binding fluorescence, higher = more signal.

A further assay addresses Albumin (Bos taurus) (UniProt P02769). Nature of the assay: compounds binding labelled BSA control protein – biochemical, small-molecule microarray, Alexa647 label, 635/667 nm fluorescence, artefact control for SMM control protein annotation, profiling panel (AID 1118).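 Also: score merges 667 nm emission intensity and signal-to-noise per printed compound spot.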 As to conditions: BSA-A647 binding, fluorescence 635 nm, higher = more signal.
Assay [11] in a line: probe aXIP binding to arrayed compounds – biochemical, NeuroSMM set, 635/667 nm fluorescence, primary screen (AID 1119).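 Also: probe is the protein aXip251-270 applied at 1 µg/mL to compound-printed slides; binding of probe to printed compounds measured as 667 nm fluorescence plus signal to noise.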 The following applies: small-molecule microarray, higher = more signal, called active from +8 up or from −8 down.
Assay [12] can be described thus: probe aNOTCH3 binding on compound microarray – biochemical, small-molecule microarray, 635/667 nm fluorescence, primary screen (AID 1120).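 Also: probe is a biotin-tagged antibody raised against NOTCH3 rather than NOTCH3 protein; score merges spot fluorescence near 667 nm with spot signal to noise.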 The following applies: higher = more signal.
Assay [13] can be described thus: probe aNOTCH2 binding on compound microarray – biochemical, small-molecule microarray, 635/667 nm fluorescence, primary screen (AID 1121).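 Also: score merges feature fluorescence read at 667 nm with its signal to noise.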 As to conditions: higher = more signal.
In assay [14] the target is Carbonic anhydrase 2 (Homo sapiens) (UniProt P00918). Kind of assay: compounds binding carbonic anhydrase 2 – biochemical, small-molecule microarray, Alexa647-labelled CAII, profiling panel (AID 1122). The following applies: CAII-A647 binding fluorescence, higher = more signal.
Assay [15] is described as follows: COS7 lysate on small-molecule microarray, probe aHis, 635 nm (AID 1123).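 Also: z-score combines 667nm fluorescence intensity with signal-to-noise per printed compound spot.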 As to conditions: COS7 cell lysate, fluorescence, higher = more signal.
The nature of assay [16]: probe aLAP1 signal on lysate-treated microarray – cell lysate, small-molecule microarray, COS7 lysate, primary screen (AID 1124).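 Also: lysate comes from COS7 cells expressing LAP1 and is applied at 0.3 µg/mL; score merges spot fluorescence near 667 nm with signal-to-noise over triplicate slides.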 As to conditions: probe aLAP1, fluorescence, higher = more signal.
In another assay the test system is Sam68 (KHDRBS1). Kind of assay: compounds binding KHDRBS1 protein – biochemical, small-molecule microarray, 635 nm fluorescence, primary screen (AID 1125).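 Also: score merges 667 nm channel intensity with signal to noise over triplicate slides.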 The following applies: higher = more signal.
Assay [17] concerns Chordin-like protein 2 (CHRDL2). Kind of assay: compounds binding chordin-like 2 – biochemical, small-molecule microarray, 635 nm fluorescence, primary screen (AID 1126).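 Also: printed compound slides probed with Chrdl2 protein at 4 µg/mL for 1 h at 4 C; score merges 667 nm emission intensity with signal to noise over three replicate slides.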 The following applies: fluorescence 635 nm, higher = more signal.
The target in assay [18] is Concanavalin-A (Canavalia ensiformis) (UniProt P02866). Nature of the assay: compounds binding concanavalin A lectin – biochemical, small-molecule microarray, Alexa647 label, 635 nm, artefact control for SMM control protein annotation, primary screen (AID 1127).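 Also: z combines 667 nm emission intensity with signal-to-noise across three replicate slides.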 As to conditions: ConA-A647 binding fluorescence, higher = more signal.

Calls of active or inactive are those of the source.

Chain of Alpha-bungarotoxin (Bungarus multicinctus) (P60615 whole entry, looked up): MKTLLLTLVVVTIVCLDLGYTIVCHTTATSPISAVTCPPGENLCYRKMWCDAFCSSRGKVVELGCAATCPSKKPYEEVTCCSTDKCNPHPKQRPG
Chain of Concanavalin-A (Canavalia ensiformis) (P02866 whole entry, looked up): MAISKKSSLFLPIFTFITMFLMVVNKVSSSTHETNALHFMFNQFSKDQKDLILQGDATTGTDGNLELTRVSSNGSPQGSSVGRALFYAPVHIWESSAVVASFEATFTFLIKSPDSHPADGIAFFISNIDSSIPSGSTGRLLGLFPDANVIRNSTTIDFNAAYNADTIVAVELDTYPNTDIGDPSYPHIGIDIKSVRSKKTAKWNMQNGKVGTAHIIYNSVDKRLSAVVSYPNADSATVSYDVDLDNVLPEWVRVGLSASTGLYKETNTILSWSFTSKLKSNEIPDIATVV
Chain of Left-right determination factor 2 (Homo sapiens) (O00292 whole entry, looked up): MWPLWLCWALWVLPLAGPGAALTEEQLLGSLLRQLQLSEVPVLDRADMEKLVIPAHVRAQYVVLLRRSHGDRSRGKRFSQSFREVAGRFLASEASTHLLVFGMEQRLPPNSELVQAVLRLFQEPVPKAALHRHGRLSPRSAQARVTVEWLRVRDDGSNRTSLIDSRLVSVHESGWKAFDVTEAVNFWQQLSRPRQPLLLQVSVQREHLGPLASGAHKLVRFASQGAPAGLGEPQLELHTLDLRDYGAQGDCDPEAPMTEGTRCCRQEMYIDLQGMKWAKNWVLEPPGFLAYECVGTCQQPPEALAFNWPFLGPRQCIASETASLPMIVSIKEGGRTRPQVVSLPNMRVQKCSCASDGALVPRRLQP
Chain of Torsin-1A-interacting protein 1 (Homo sapiens) (Q5JTV8 whole entry, looked up): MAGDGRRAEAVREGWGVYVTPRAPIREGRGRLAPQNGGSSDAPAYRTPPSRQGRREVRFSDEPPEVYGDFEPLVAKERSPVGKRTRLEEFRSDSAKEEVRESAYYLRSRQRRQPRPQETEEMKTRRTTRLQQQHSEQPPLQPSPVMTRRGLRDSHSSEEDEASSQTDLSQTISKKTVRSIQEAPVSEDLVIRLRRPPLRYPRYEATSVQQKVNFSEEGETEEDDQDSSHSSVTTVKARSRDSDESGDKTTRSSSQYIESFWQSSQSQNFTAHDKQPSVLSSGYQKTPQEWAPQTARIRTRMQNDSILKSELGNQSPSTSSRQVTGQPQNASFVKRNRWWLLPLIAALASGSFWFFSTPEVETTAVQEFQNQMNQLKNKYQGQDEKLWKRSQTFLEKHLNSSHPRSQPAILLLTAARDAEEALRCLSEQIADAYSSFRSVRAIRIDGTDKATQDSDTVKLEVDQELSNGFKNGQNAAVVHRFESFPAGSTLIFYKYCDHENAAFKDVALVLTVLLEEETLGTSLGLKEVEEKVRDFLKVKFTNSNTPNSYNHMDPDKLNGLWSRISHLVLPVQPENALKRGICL
Chain of Albumin (Bos taurus) (P02769 whole entry, looked up): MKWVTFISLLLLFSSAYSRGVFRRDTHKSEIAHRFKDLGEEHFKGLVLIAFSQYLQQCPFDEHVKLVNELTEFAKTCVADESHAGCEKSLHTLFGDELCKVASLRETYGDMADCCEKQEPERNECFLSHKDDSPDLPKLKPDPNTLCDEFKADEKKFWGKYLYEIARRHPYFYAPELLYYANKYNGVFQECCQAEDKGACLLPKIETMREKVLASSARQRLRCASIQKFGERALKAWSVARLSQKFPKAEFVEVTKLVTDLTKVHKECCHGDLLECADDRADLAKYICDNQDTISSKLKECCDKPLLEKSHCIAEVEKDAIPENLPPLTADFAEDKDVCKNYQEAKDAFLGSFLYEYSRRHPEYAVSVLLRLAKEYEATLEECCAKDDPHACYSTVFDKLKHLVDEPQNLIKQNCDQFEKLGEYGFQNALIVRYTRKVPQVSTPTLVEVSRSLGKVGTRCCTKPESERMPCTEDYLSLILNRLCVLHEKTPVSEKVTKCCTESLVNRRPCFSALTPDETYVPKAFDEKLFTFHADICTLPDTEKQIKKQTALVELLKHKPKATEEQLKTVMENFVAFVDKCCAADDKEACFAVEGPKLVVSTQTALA

For `C=CCOC(=O)[C@H]1[C@@H]2C(=O)O[C@@H](c3ccccc3)[C@@H](c3ccccc3)N2[C@@H](c2ccc(OCCOC(=O)[C@H]3C[C@H]4C(=O)N[C@@H](Cc5ccccc5)C(=O)N4[C@H]3c3cccc(OCCO)c3)cc2)[C@]12C(=O)Nc1ccc(I)cc12`, the composite z-score in [1] was 1.38; in assay [3], 0.692; in [4], 0.384; in assay [5], 0.334; in assay [6] it was 0.0004; in [7] it was -0.144. Moreover, the composite z-score in assay [8] is -0.175; in [9], 1.25; in assay [10] it was 1.35; with Albumin (Bos taurus), -0.291; in [12], 0.071; in assay [13] it was -0.117. In addition, the composite z-score in assay [14] was 0.487; in [15], -0.0456; in assay [16], 0.335; in the assay on Sam68 (KHDRBS1) it was 1.28; in assay [17], 1.25; in assay [18], 1.12. This molecule also showed a z-score in assay [2] of -1.68. Besides, the composite Z-score in assay [11] was 1.02 (inactive).
Consider `C=C[C@@H](COC(C)=O)NS(=O)(=O)c1ccc(Br)cc1`, for which the composite z-score was 0.487 in assay [1]; 0.219 in assay [3]; -0.271 in [4]; -0.144 in assay [5]; -0.0478 in assay [6]; -0.0643 in assay [7]. Also, the composite z-score was -0.538 in assay [8]; -0.0651 in assay [9]; 0.225 in assay [10]; -0.0541 in the assay with Albumin (Bos taurus); -0.0728 in assay [12]; -0.0859 in assay [13]. The composite z-score in assay [14] was 0.28; in [15], 0.151; in assay [16], -0.0973; in the assay on Sam68 (KHDRBS1), 0.597; in assay [17], 0.0699; in [18], 0.205. Moreover, the z-score in assay [2] was -0.178. The composite Z-score in assay [11] was 0.486 (inactive).
On to `COC(=O)[C@H](Cc1ccccc1)N1CC(/C=C/C2CC2)=C[C@@H]1[C@@H](O)Cc1ccccc1`, for which the composite z-score in assay [1] is 1.31; in assay [3] it was 1.04; in [4] it was 0.48; in [5], -0.513; in assay [6], 0.0079; in assay [7], -0.0035. The composite z-score in assay [8] was 0.131; in assay [9], 0.0412; in assay [10], 0.737; in the assay with Albumin (Bos taurus), 0.506; in assay [12], 0.126; in assay [13], -0.166. Moreover, the composite z-score in assay [14] was 0.171; in assay [15], 0.992; in [16] it was 1.66; in the assay on Sam68 (KHDRBS1), 1.34; in [17], 0.779; in assay [18], 1. Besides, the z-score in [2] is -1.33. The composite Z-score in assay [11] was -0.325 (inactive).
For `O=C1OCC=C[C@H]2OC34C=CCN(c5ccc(Cl)cc5)C(=O)[C@H]3N(CCCCCO)C(=O)[C@@H]4[C@@H]12` (stereo not given in full), the composite z-score in assay [1] was -0.932; in [3], -1.92; in assay [4], -0.501; in assay [5] it was 0.0666; in [6], -0.172; in assay [7], 0.0121. The composite z-score in assay [8] is 0.347; in [9], 0.0462; in [10], -1.64; with Albumin (Bos taurus), 0.387; in assay [12] it was -0.42; in [13], -0.168. Also, the composite z-score in assay [14] was 0.807; in assay [15], -0.347; in assay [16] it was 0.406; with Sam68 (KHDRBS1) it was -1.56; in [17] it was -0.971; in [18], -0.893. This molecule also registered a z-score in assay [2] of -0.621. Further, the composite Z-score in assay [11] is 0.0583 (inactive).
`COCCOC(=O)N1C(=O)[C@@]2(c3cc(C#CC4=CCCCC4)ccc31)[C@H](c1ccc(O)cc1)N1[C@H](c3ccccc3)[C@H](c3ccccc3)OC(=O)[C@H]1[C@@H]2C(=O)Nc1nc2ccccc2s1`: the composite z-score in [1] was 0.909; in [3] it was 0.494; in assay [4], 1.81; in assay [5], 0.0702; in assay [6] it was -0.0654; in [7], -0.066. Moreover, the composite z-score is -0.482 in assay [8]; 1.12 in [9]; 1.21 in [10]; 0.802 with Albumin (Bos taurus); 0.302 in assay [12]; -0.121 in [13]. Moreover, the composite z-score in assay [14] turned out to be 0.556; in assay [15], 2.78; in [16] it was 0.657; in the assay on Sam68 (KHDRBS1), 1.32; in assay [17], 0.206; in assay [18], 1.12. In [2], this molecule had a z-score of -0.598. In assay [11], the composite Z-score is -0.202 (inactive).

Source of the values: PubChem BioAssay.
